Activity calls are given as the source filed them. Unless noted, the rule behind the calls is not given here.
What was measured:
[1] = HepG2 liver cancer cell viability effects, profiling panel, resazurin fluorescence, 24 h, PK04 Diversity Set (AID 1172); conditions: higher = more signal
[2] = basal S. cerevisiae growth modulation, no modifier, primary screen, OD600, strain BY4716, 24 h, basal condition (AID 1173); conditions: OD600, 24 h, higher = more signal, called active from +8 up or from −8 down
[3] = MM1S myeloma cell viability, profiling panel, resazurin fluorescence, basal, 24 h, PK04 Diversity Set (AID 1174); conditions: higher = more signal, called active from +8 up or from −8 down;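 note: MM1S multiple myeloma cell line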
[4] = target: Dihydroorotate dehydrogenase (quinone), mitochondrial (Plasmodium falciparum (isolate 3D7)) (UniProt Q08210); test: PfDHODH enzyme inhibitors, primary screen, biochemical, C-terminal His tag, absorbance 600 nm (AID 1175); conditions: DCIP absorbance 600 nm, higher = more signal, called active from +8 up or from −8 down;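 note: recombinant parasite enzyme with a five histidine tag at its C terminus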
Dihydroorotate dehydrogenase (quinone), mitochondrial (Plasmodium falciparum (isolate 3D7)), sequence (Q08210 whole entry, looked up): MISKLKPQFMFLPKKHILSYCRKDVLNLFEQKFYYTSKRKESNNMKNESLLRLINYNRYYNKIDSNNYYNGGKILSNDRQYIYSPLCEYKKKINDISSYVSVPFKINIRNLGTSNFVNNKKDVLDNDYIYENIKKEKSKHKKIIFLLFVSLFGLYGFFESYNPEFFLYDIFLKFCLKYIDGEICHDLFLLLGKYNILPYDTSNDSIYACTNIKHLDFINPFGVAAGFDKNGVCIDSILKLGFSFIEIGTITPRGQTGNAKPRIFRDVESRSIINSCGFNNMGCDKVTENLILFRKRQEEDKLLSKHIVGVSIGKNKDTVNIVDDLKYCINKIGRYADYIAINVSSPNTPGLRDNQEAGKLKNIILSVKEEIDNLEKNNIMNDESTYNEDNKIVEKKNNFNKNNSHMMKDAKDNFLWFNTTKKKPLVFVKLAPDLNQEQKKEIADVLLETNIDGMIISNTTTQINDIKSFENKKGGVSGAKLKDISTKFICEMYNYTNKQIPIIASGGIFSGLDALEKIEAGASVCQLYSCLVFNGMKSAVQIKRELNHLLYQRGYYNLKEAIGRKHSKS

[5] = P. aeruginosa biofilm formation inhibitors, primary screen, strain PAO1, LB-PBS medium, absorbance 600 nm (AID 1176); conditions: P. aeruginosa PAO1 growth/biofilm, A600, 12 h; higher = more signal
[6] = S. cerevisiae RM11-1a growth modifiers, primary screen, strain RM11-1a, OD600, basal, 24 h (AID 1177); conditions: OD600, 24 h, higher = more signal, called active from +8 up or from −8 down;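 note: cultures grown under basal conditions with no added stressor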
[7] = E. coli acrAB mutant growth effects, primary screen, E. coli filamentation inducers, strain DRC39, OD650, 24 h (AID 1178); conditions: higher = more signal, called active from +8 up or from −8 down;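 note: growth measured as culture turbidity by optical density at 650 nm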
[8] = E. coli acrAB mutant growth effects, primary screen, E. coli filamentation inducers, strain DRC39, OD650, 48 h (AID 1179);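 note: screen aims at cell division blockers that make cells filament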; conditions: E. coli DRC39 delta-acrAB growth, higher = more signal, called active from +8 up or from −8 down
[9] = RPMI8226 myeloma cell viability, profiling panel, resazurin fluorescence, basal, 24 h, PK04 Diversity Set (AID 1180); conditions: higher = more signal;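 note: RPMI8826 multiple myeloma cell line at 5000 cells per well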
[10] = target: E3 ubiquitin-protein ligase XIAP (Homo sapiens) (UniProt P98170); test: XIAP binders, primary screen, biophysical, small-molecule microarray, fluorescence 635 nm (AID 1181); conditions: small-molecule microarray binding, higher = more signal;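 note: score merges 667 nm emission and signal to noise over triplicate slides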
E3 ubiquitin-protein ligase XIAP (Homo sapiens), sequence (P98170 whole entry, looked up): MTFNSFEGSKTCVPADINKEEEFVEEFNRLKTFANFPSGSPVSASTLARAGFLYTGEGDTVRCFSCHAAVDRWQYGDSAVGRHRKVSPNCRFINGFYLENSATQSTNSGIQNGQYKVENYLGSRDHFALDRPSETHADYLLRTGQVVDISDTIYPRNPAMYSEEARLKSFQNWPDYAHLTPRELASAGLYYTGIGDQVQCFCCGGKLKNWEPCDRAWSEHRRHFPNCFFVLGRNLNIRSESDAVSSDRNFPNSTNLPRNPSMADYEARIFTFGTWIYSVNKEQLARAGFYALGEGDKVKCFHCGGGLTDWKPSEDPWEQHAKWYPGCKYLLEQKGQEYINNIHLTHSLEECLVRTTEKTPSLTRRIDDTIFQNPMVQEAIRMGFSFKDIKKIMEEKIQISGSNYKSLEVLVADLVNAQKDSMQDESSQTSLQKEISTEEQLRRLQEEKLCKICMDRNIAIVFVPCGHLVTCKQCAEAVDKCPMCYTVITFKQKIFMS

[11] = tested on: XIP peptide (Xip251-270) binding; test: small-molecule binders of XIP peptide, primary screen, biochemical, small-molecule microarray, fluorescence 635/667 nm, 0.1 µg/mL protein (AID 1182); conditions: fluorescent protein binding, 635 nm, higher = more signal, called active from +8 up or from −8 down
XIP peptide (Xip251-270) = test: small-molecule binders of XIP peptide, primary screen, biochemical, small-molecule microarray, fluorescence 635/667 nm, 0.5 µg/mL protein (AID 1183); conditions: small-molecule microarray binding, fluorescence 635 nm; higher = more signal
[12] = Plasmodium falciparum growth inhibition, primary screen, strain 3D7, DAPI fluorescence, 100 nL (AID 1184);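 note: parasites grown inside human red blood cells in medium with human serum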; conditions: P. falciparum 3D7 growth, 3 d, higher = more signal
[13] = target: Homeobox protein Hox-A13 (Mus musculus) (UniProt Q62424); test: inhibitors of HoxA13-DNA binding, primary screen, biochemical, fluorescence polarization, labeled oligonucleotide (AID 1185); conditions: 15 min, higher = more signal, called active from +8 up or from −8 down
Homeobox protein Hox-A13 (Mus musculus), sequence (Q62424 whole entry, looked up): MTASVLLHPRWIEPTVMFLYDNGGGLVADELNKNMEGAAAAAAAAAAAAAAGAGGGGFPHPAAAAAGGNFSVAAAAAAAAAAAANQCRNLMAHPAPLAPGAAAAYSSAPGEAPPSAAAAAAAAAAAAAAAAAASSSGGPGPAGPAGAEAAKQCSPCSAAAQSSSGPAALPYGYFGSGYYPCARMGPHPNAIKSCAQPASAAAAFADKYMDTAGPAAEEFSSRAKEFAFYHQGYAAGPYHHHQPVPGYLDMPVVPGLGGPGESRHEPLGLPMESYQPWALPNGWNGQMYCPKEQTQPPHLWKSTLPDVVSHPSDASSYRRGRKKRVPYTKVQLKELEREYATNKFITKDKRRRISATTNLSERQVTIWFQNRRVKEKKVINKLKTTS

[14] = inhibitors of hydroxyurea-induced Chk1 phosphorylation, primary screen, imaging, HeLa, phospho-Chk1 antibody, percent positive cells (AID 1186); conditions: hydroxyurea-induced phospho-Chk1 immunofluorescence imaging, higher = more signal
[15] = inhibitors of hydroxyurea-induced Chk1 phosphorylation, primary screen, imaging, HeLa, phospho-Chk1 nuclear intensity (AID 1187); conditions: hydroxyurea-induced phospho-Chk1 immunofluorescence imaging, higher = more signal

| Structure (SMILES) | z-score [1] | z-score [2] | z-score [3] | composite z-score [4] | z-score [5] | z-score [6] | z-score [7] | z-score [8] | z-score [9] | composite z-score [10] | composite z-score [11] | composite z-score (XIP peptide (Xip251-270)) | z-score [12] | z-score [13] | z-score [14] | z-score [15] |
| --- | --- | --- | --- | --- | --- | --- | --- | --- | --- | --- | --- | --- | --- | --- | --- | --- |
| O=C(O)[C@H](Cc1ccccc1)n1cc(-c2ccccn2)nn1 | 0.535 | -0.65 (inactive) | 0.365 (inactive) | -0.435 (inactive) | -0.476 (inactive) | 0.911 (inactive) | -0.256 (inactive) | 0.23 (inactive) | 0.373 | 0.122 | 0.355 (inactive) | 0.32 | 0.214 | -0.876 (inactive) | 0.721 (inactive) | 0.662 (inactive) |
| CC=CC(O)C1C=CC2C(=O)N(c3ccccc3)C(=O)C2N1Nc1ccc([N+](=O)[O-])cc1 (stereo not drawn) | -0.0211 | 0.0621 (inactive) | -0.156 (inactive) | -0.213 (inactive) | 0.71 (inactive) | -0.372 (inactive) | -1.19 (inactive) | -0.279 (inactive) | 0.0388 | -0.0807 | 0.542 (inactive) | 0.135 | 1.01 | -3.01 (inactive) | -0.263 (inactive) | -0.973 (inactive) |
| O=C1C[C@]2(c3ccc([N+](=O)[O-])cc3)C(=O)N(Cc3ccccc3)c3cc(CO)ccc3[C@H]2N1CC12CC3CC(CC(C3)C1)C2 | -0.566 | -0.0685 (inactive) | -0.434 (inactive) | -3.36 (inactive) | 0.848 (inactive) | -0.268 (inactive) | -0.22 (inactive) | 0.0276 (inactive) | -0.717 | -0.133 | 0.0547 (inactive) | -1.46 | -0.734 | -1.07 (inactive) | 0.0585 (inactive) | -0.785 (inactive) |
| COc1cc2c(cc1OC)CN(C(=O)[C@H]1[C@@H]3C(=O)O[C@@H](c4ccccc4)[C@@H](c4ccccc4)N3[C@@H](c3ccc(OCCO)cc3)[C@]13C(=O)Nc1ccc(C#CC4(O)CCCCCC4)cc13)CC2 | 0.0686 | 1.19 (inactive) | 0.122 (inactive) | -0.143 (inactive) | 2.91 (inactive) | 3.28 (inactive) | 0.457 (inactive) | 1.25 (inactive) | 0.378 | -0.0011 | 0.63 (inactive) | 0.803 | -1.88 | 2.98 (inactive) | -0.647 (inactive) | -1.2 (inactive) |
| COCCOC(=O)N1C(=O)[C@@]2(c3cc(C#Cc4ccc(OC)cc4)ccc31)[C@H](C(=O)N1CCN(c3ncccn3)CC1)[C@H]1C(=O)O[C@H](c3ccccc3)[C@H](c3ccccc3)N1[C@@H]2c1ccccc1OCCO | 0.205 | 2.91 (inactive) | -0.353 (inactive) | 0.27 (inactive) | 3.8 (inactive) | 4.28 (inactive) | -0.269 (inactive) | 0.188 (inactive) | 0.35 | -0.0928 | -0.148 (inactive) | 0.561 | -1.51 | -0.114 (inactive) | -0.019 (inactive) | -0.0377 (inactive) |
| NC(=O)N1C(=O)C2C(C1=O)C1C=C(CCCO)C2C(c2cccs2)N1Cc1cc2c(cc1Br)OCO2 (stereo not drawn) | 0.652 | -2.37 (inactive) | 0.271 (inactive) | -1.72 (inactive) | -0.259 (inactive) | 0.0427 (inactive) | 0.18 (inactive) | 0.0419 (inactive) | 0.645 | -0.267 | 0.0706 (inactive) | 0.231 | 0.376 | -5.04 (inactive) | 0.164 (inactive) | 0.509 (inactive) |
| CC=CC(O)C1C=CC2C(=O)N(C)C(=O)C2N1Nc1ccc([N+](=O)[O-])cc1[N+](=O)[O-] (stereo not drawn) | -1.12 | 0.554 (inactive) | -0.831 (inactive) | 0.295 (inactive) | 0.599 (inactive) | 0.658 (inactive) | -0.476 (inactive) | -0.618 (inactive) | -0.606 | -0.247 | 0.32 (inactive) | 0.266 | 0.619 | -0.734 (inactive) | -0.0994 (inactive) | -0.104 (inactive) |
| C=C1C2CC3C(=C4C(CO[C@@H]4[C@H]4CCCN4S(=O)(=O)c4ccccc4[N+](=O)[O-])C4C(=O)N(C)C(=O)C34)CC2C(=O)N1C (stereo partly drawn) | -0.398 | -1.05 (inactive) | -0.316 (inactive) | -0.911 (inactive) | 0.413 (inactive) | -0.302 (inactive) | -0.579 (inactive) | -0.219 (inactive) | -0.864 | -0.102 | 0.253 (inactive) | 0.849 | 0.769 | -7.2 (inactive) | -0.0718 (inactive) | 0.645 (inactive) |

Reference: PubChem BioAssay
